What was measured:
Details in all cases: concentration: 10 µM; 24 h
[1] = test system: HCC1569; assay: cell number relative to DMSO (% of DMSO); higher = more cells (less growth inhibition / toxicity)
How it was run: (§1)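 HCC1569 and TDF cells were seeded at 800 per well in 384-well plates in RPMI with 10% FBS and treated with compounds at 10 µM for 24 h at 37 °C, in triplicate. After fixation in 3.7% formaldehyde, cells were stained with a rabbit anti-H1.0 antibody, an AlexaFluor 647 secondary and DAPI, and six fields per well were imaged at ×10. H1.0 nuclear intensity or cell number is given as percent of the plate control, using the median of replicates, with HCC1569 values smoothed for positional effects.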

[2] = test system: TDF; assay: as above
How it was run: as §1

[3] = test system: TDF; assay: H1.0 immunofluorescence intensity relative to DMSO (% of DMSO); higher = stronger H1.0 induction, active = 120 or more
How it was run: as §1

[4] = test system: HCC1569; assay: H1.0 immunofluorescence intensity relative to DMSO (% of DMSO); higher = stronger H1.0 induction, active = 140 or more
How it was run: as §1
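Throughout, for H1.0 immunofluorescence intensity relative to DMSO: TDF is a line of transformed human dermal fibroblasts of mesenchymal origin.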
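Throughout, for cell number relative to DMSO: TDF denotes transformed human dermal fibroblasts of mesenchymal origin.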

Compound	cell number [1]	cell number [2]	H1.0 immunofluorescence intensity [3]	H1.0 immunofluorescence intensity [4]
CNCCC(Oc1ccc(C(F)(F)F)cc1)c1ccccc1.Cl (stereo not drawn) [R-(-)-Fluoxetine hydrochloride]	92	105	110 (inactive)	117 (inactive)
CCN(NO)C1=CC(=O)C(=O)C=C1 [ET-3,4-dephostatin]	79.5	97.7	94.7 (inactive)	151 (active)
Cl.O=S(=O)(c1cccc2c(I)cccc12)N1CCCNCC1	105	116	99.4 (inactive)	89.8 (inactive)
CCSC(N)=Nc1ccc(C(F)(F)F)cc1.Cl [TFPI hydrochloride]	79.3	90.8	99.6 (inactive)	132 (inactive)
N=C(N)c1ccc(OCCCCCOc2ccc(C(=N)N)cc2)cc1.O=S([O-])OCCO.O=S([O-])OCCO [Pentamidine isethionate]	93.1	90.6	103 (inactive)	97.2 (inactive)
NC(CCCP(=O)(O)O)C(=O)O (racemic)	103	105	94 (inactive)	93.7 (inactive)
C[Se]CCC(N)C(=O)O (stereo unspecified) [Selenomethionine]	100	94	104 (inactive)	105 (inactive)
CN1CCN(CCC=C2c3ccccc3Sc3ccc(S(=O)(=O)N(C)C)cc32)CC1.Cl [Thiothixene hydrochloride]	95	107	98.5 (inactive)	96.8 (inactive)
CCCCCCCCCCCC=CCCCCCCC(=O)O [8(Z)-Eicosenoic acid]	103	105	100 (inactive)	103 (inactive)

Source: the supplement of paper PMC7156485
